Rab7 wt modul – modulators of GTP binding to dog Rab7 wildtype GTPase | 190,000 tested, 0.055% active | AID 758 | GST-Rab7 beads, fluorescent GTP binding, flow cytometry; actives lie on both sides; untreated = 100%, excess cold GTP = 0% | GTP binding activity (percent of control), % at 10 µM;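 active = fluorescent GTP binding to Rab7 beads changed by at least 20 points from the 100% baseline, either direction, mostly lower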;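 note: median green fluorescence of bound Bodipy-FL-GTP per Rab7 bead population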
Cdc42 wt – human Cdc42 wildtype GTP binding change, either direction | P60953 | GST-Cdc42 beads, Bodipy-GTP binding, flow cytometry; actives lie on both sides | percent activity (GTP binding), % at 10 µM | 190,000 tested, 0.2% active | AID 761;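 active = percent activity GTP binding at least 20 points away from the 100% baseline, either down as inhibitor or up as activator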;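 note: median bead fluorescence of bound Bodipy-FL-GTP at 100 nM; 0% = excess unlabeled GTP control and 100% = no compound control; below 100% means less GTP binding so inhibitor and above means activator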
Target sequence (P60953 whole entry, looked up): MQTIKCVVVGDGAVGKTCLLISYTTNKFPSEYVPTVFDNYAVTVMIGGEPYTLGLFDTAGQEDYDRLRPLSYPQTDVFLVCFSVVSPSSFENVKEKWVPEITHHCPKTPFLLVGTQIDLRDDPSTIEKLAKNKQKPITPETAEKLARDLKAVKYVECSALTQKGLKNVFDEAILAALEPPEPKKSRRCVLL
Rac1 wt GTP bind – alters GTP binding to wildtype human Rac1; AID 757; GST-Rac1 beads, fluorescent GTP binding, flow cytometry; actives lie on both sides; 0 = cold GTP competed, 100 = untreated; GTP binding activity (% of control), % at 10 µM; 190,000 tested, 0.27% active; P63000;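 active = GTP binding activity at least 20 points away from the 100% control level, either lower or higher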
Rab2A wt mod – changes GTP binding to wildtype dog Rab2A, up or down. GST-Rab2 wt beads, Bodipy-GTP binding, flow cytometry. GTP binding activity, % at 10 µM. 190,000 tested, 0.19% active;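 active = GTP binding activity at least 20 points away from 100%, either lowered or raised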;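 note: 0% = beads with excess unlabeled GTP and 100% = no-compound control corrected for plate trend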
HRas wt GTP – changes GTP binding to wildtype human HRas; P01112; GST-Ras wt beads, Bodipy-FL-GTP binding, flow cytometry; actives lie on both sides; GTP binding activity, % at 10 µM; 190,000 tested, 0.14% active;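 active = GTP binding activity at least 20% away from the 100% baseline, either lowered as inhibitor or raised as activator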;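 note: 0% = unlabeled GTP competition control and 100% = no-compound control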
Target sequence (P01112 whole entry, looked up): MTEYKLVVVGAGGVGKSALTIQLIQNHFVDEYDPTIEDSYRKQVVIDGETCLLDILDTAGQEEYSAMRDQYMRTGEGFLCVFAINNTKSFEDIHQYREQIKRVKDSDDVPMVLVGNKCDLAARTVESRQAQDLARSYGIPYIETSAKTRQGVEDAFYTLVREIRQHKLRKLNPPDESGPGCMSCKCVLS
Rac1 mut GTP – human Rac1 activated mutant GTP binding change; GST-Rac1 activated beads, fluorescent GTP binding, flow cytometry; actives lie on both sides; 100% means binding = to untreated wells; 190,000 tested, 0.11% active; percent activity (GTP binding), % at 10 µM;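 active = GTP binding at least 20 percentage points away from the 100% baseline, in either direction, so actives lie on both sides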
Numbers without * were called inactive; [ ] = dose if it differs, or a comment. Sampled rows, rich in hits. Any-hit rate of the full collection: about 0.4%.

Screening CC(C)Cc1csc(NC(=O)c2ccc(Cl)cc2)c1C(=O)O returned Rab7 wt modul 95, Cdc42 wt 94, Rac1 wt GTP bind 92, Rab2A wt mod 89, HRas wt GTP 91 and Rac1 mut GTP 90.
For O=C(Cc1ccc2c(c1)OCCO2)N1CCN(c2ccccc2)CC1 the results were Rab7 wt modul 92, Cdc42 wt 95, Rac1 wt GTP bind 92, Rab2A wt mod 92, HRas wt GTP 91 and Rac1 mut GTP 92.
For COC(=O)c1ccc(NC(=S)NCCCn2ccnc2)cc1 the results were Rab7 wt modul 97, Cdc42 wt 96, Rac1 wt GTP bind 102, Rab2A wt mod 95, HRas wt GTP 96 and Rac1 mut GTP 98.
C/C=C/c1ccccc1OCc1ccc(C(=O)O)o1 was read as Rab7 wt modul 134*[activator], Cdc42 wt 161*[activator], Rac1 wt GTP bind 194*[activator], Rab2A wt mod 149*[activator], HRas wt GTP 145*[activator] and Rac1 mut GTP 146*[activator].
For O=S(=O)(Nc1cc(Sc2ncn[nH]2)c(O)c2ccccc12)c1ccccc1 the results were Rab7 wt modul 91, Cdc42 wt 95, Rac1 wt GTP bind 78*, Rab2A wt mod 91, HRas wt GTP 92 and Rac1 mut GTP 89.
Screening C=CCN1C(=O)C(Cc2ccc(SC(F)F)cc2)SC1=Nc1ccc(C(=O)O)cc1 (stereo not drawn) returned Rab7 wt modul 103, Cdc42 wt 90, Rac1 wt GTP bind 94, Rab2A wt mod 93, HRas wt GTP 96 and Rac1 mut GTP 90.
O=C(O)c1ccc(CNCc2ccc(F)cc2)cc1 was read as Rab7 wt modul 94, Cdc42 wt 79*, Rac1 wt GTP bind 83, Rab2A wt mod 85, HRas wt GTP 86 and Rac1 mut GTP 80.
Screening COc1ccc([N+](=O)[O-])cc1NC(=O)Cc1ccc(Cl)cc1 returned Rab7 wt modul 98, Cdc42 wt 98, Rac1 wt GTP bind 100, Rab2A wt mod 99, HRas wt GTP 101 and Rac1 mut GTP 101.
COc1ccccc1-c1c(C)[nH]n2c(=O)c(Cc3ccccc3)c(C)nc12 was read as Rab7 wt modul 94, Cdc42 wt 100, Rac1 wt GTP bind 98, Rab2A wt mod 96, HRas wt GTP 95 and Rac1 mut GTP 95.
`Cc1ncn(-c2ccc(C(=O)Oc3ccccc3)cn2)n1` gave Rab7 wt modul 103, Cdc42 wt 91, Rac1 wt GTP bind 96, Rab2A wt mod 96, HRas wt GTP 97 and Rac1 mut GTP 92.
`O=c1c2ccccc2nc2ccc(NCc3cccs3)nn12` gave Rab7 wt modul 91, Cdc42 wt 76*, Rac1 wt GTP bind 74*, Rab2A wt mod 74*, HRas wt GTP 79* and Rac1 mut GTP 88.
For COc1cc2[nH]c(=S)nc(NCc3cccs3)c2cc1OC the results were Rab7 wt modul 90, Cdc42 wt 61*, Rac1 wt GTP bind 60*, Rab2A wt mod 66*, HRas wt GTP 63* and Rac1 mut GTP 81.
`O=c1c2ccccc2nc2c3ccccc3c(NCCO)nn12` gave Rab7 wt modul 101, Cdc42 wt 58*, Rac1 wt GTP bind 63*, Rab2A wt mod 62*, HRas wt GTP 62* and Rac1 mut GTP 78*.
Screening O=C(Nc1ccc(N2CCN(C(=O)c3ccccc3F)CC2)cc1)c1ncn[nH]1 returned Rab7 wt modul 107, Cdc42 wt 101, Rac1 wt GTP bind 107, Rab2A wt mod 103, HRas wt GTP 104 and Rac1 mut GTP 101.
Screening COC(=O)CSc1nc2cc(Cl)ccc2c(=O)n1C1CCCC1 returned Rab7 wt modul 90, Cdc42 wt 79*, Rac1 wt GTP bind 89, Rab2A wt mod 80, HRas wt GTP 80 and Rac1 mut GTP 92.
O=C(OCC1COc2ccccc2O1)c1c(F)cccc1F (stereo not drawn) was read as Rab7 wt modul 100, Cdc42 wt 101, Rac1 wt GTP bind 102, Rab2A wt mod 101, HRas wt GTP 102 and Rac1 mut GTP 98.
For O=C(CCc1nnc(-c2ccc3c(c2)OCO3)o1)N1CCC(c2ccc(F)cc2)C1 (stereo not drawn) the results were Rab7 wt modul 96, Cdc42 wt 81, Rac1 wt GTP bind 88, Rab2A wt mod 82, HRas wt GTP 87 and Rac1 mut GTP 79*.
`CC1=Nn2c(nnc2-c2ccco2)SC1` gave Rab7 wt modul 96, Cdc42 wt 99, Rac1 wt GTP bind 100, Rab2A wt mod 99, HRas wt GTP 99 and Rac1 mut GTP 99.
For Cc1ccc2nc(CSc3nc(C)cc(C)c3C#N)[nH]c2c1 the results were Rab7 wt modul 102, Cdc42 wt 114, Rac1 wt GTP bind 122*[activator], Rab2A wt mod 101, HRas wt GTP 107 and Rac1 mut GTP 105.
COc1cc2[nH]c(=S)nc(NC3CCCC3)c2cc1OC was read as Rab7 wt modul 74*, Cdc42 wt 58*, Rac1 wt GTP bind 51*, Rab2A wt mod 60*, HRas wt GTP 60* and Rac1 mut GTP 70*.
Cc1ccc(C(=O)c2ccccc2C(=O)O)c(O)c1 was read as Rab7 wt modul 100, Cdc42 wt 102, Rac1 wt GTP bind 103, Rab2A wt mod 99, HRas wt GTP 101 and Rac1 mut GTP 98.
Screening CC(C)C(=O)N1CCN(c2ccccc2NC(=O)c2cccc(Cl)c2)CC1 returned Rab7 wt modul 108, Cdc42 wt 116, Rac1 wt GTP bind 121*[activator], Rab2A wt mod 111, HRas wt GTP 112 and Rac1 mut GTP 108.
Cc1ccc(S(=O)(=O)N2CC3(C)CN(S(=O)(=O)c4ccc(C)cc4)CC(C)(C2)C3O)cc1 (stereo not drawn) was read as Rab7 wt modul 104, Cdc42 wt 126*[activator], Rac1 wt GTP bind 108, Rab2A wt mod 100, HRas wt GTP 101 and Rac1 mut GTP 101.
For Cc1cccc(NC(=O)CSc2nc(NS(=O)(=O)c3ccccc3)cc(=O)[nH]2)c1 the results were Rab7 wt modul 101, Cdc42 wt 92, Rac1 wt GTP bind 95, Rab2A wt mod 96, HRas wt GTP 94 and Rac1 mut GTP 93.
For COc1cc(-c2cc(=O)c3ccccc3o2)ccc1O the results were Rab7 wt modul 97, Cdc42 wt 93, Rac1 wt GTP bind 93, Rab2A wt mod 94, HRas wt GTP 94 and Rac1 mut GTP 93.
For COc1ccc2nc(/C(C#N)=C\c3ccc(C(=O)O)cc3)[nH]c2c1 the results were Rab7 wt modul 96, Cdc42 wt 78*, Rac1 wt GTP bind 77*, Rab2A wt mod 86, HRas wt GTP 86 and Rac1 mut GTP 85.

Screening data deposited in PubChem by NMMLSC.
